Test results taken from PubChem BioAssay (NCATS).
Results filed as inconclusive are left out. Calls of active or inactive are those of the source. Calls follow the shape of the dose curve; as a rule, active = well fitted inhibition curve with a large enough effect; inconclusive = small, poorly fitted or top-dose-only effect; inactive = flat fitted curve, though single readings scatter.

Tests used:
W2 = experiment: qHTS profiling for inhibitors of Plasmodium falciparum proliferation (AID 504749); details: P. falciparum in erythrocytes, SYBR Green DNA, 72 h; series mostly up to 28.7 µM
Outline: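 Each compound contacts P. falciparum-infected red blood cells for 72 h at 37 C; lysis buffer (Tris, EDTA, saponin, Triton X, SYBR Green I) is added and fluorescence measured next morning; values normalized to controls.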

CRL-7250 = normal cell line; experiment: Cytotoxic Profiling of Annotated Libraries Using Quantitative High-Throughput Screening (AID 1296008); details: Five cell lines viability, CellTiter-Glo ATP luminescence, 48-72 h; max response: active compounds read low; as to max response: % is scaled to controls: 0 for no effect and ±100 for the full control effect
Outline: (§1)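 Cells exposed to compounds for 48 or 72 hr at 37 degrees Celsius. Viability read as ATP-coupled luminescence with CellTiter-Glo after 10 min at room temperature.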

HEK293 = experiment: as above; details: Five cell lines viability, CellTiter-Glo ATP luminescence, 48-72 h; max response: active compounds read low
Outline: as §1

HaCat [1] = experiment: as above; details: Five cell lines viability, CellTiter-Glo ATP luminescence, 48-72 h; max response: active compounds read low
Outline: as §1

NIH3T3 = experiment: as above; details: Five cell lines viability, CellTiter-Glo ATP luminescence, 48-72 h; max response: active compounds read low
Outline: as §1

MCC-13 = experiment: qHTS assay to identify novel small-molecules to repurpose for Merkel cell carcinoma treatment (AID 1296009); details: MCC and control cell lines, CellTiter-Glo viability, 72 h; series mostly up to 46 µM; as to activity change, negative = cytotoxicity: % is scaled to controls: 0 for no effect and ±100 for the full control effect
Outline: (§2)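 Dose-response viability screen; 72 hr exposure at 37 degree celsius; CellTiter-Glo added, 10 min room temperature, luminescence read; RLUs scaled between no-cell and DMSO wells.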

MCC-26 = experiment: as above; details: MCC and control cell lines, CellTiter-Glo viability, 72 h; series mostly up to 46 µM
Outline: as §2

KB-3-1 = experiment: Cytotoxic Profiling of Annotated Libraries Using Quantitative High-Throughput Screening (AID 1296008); details: Five cell lines viability, CellTiter-Glo ATP luminescence, 48-72 h; max response: active compounds read low; as to max response: % is scaled to controls: 0 for no effect and ±100 for the full control effect
Outline: as §1

HACAT [2] = experiment: qHTS assay to identify novel small-molecules to repurpose for Merkel cell carcinoma treatment (AID 1296009); details: MCC and control cell lines, CellTiter-Glo viability, 72 h; at 44.8 µM (top of the series) unless noted; as to activity change, negative = cytotoxicity: % is scaled to controls: 0 for no effect and ±100 for the full control effect
Outline: as §2

HEK293T = experiment: as above; details: MCC and control cell lines, CellTiter-Glo viability, 72 h; at 44.8 µM (top of the series) unless noted
Outline: as §2
Also: nearly all actives have a fitted effect of over 60% in size.
Potency is read from the fitted curve at half-maximal effect.

c1ccc(CC2=NCCN2)cc1
inactive: Potency (W2) | max response (CRL-7250) 1.69% | max response (HEK293) -22.9% | max response (HaCat [1]) -10.1% | max response (NIH3T3) -5.64% | Potency (MCC-13) | Potency (MCC-26)

COc1cc(O)c(C(=O)c2ccccc2)cc1S(=O)(=O)O
active: Potency (W2) 7.57 µM
inactive: max response (CRL-7250) 1.74% | max response (HEK293) -6.68% | max response (HaCat [1]) -4.69% | max response (KB-3-1) -4.48% | max response (NIH3T3) 1.08% | Potency (MCC-13)

CCOC(=O)c1ccc(N)cc1
inactive: Potency (W2) | max response (CRL-7250) -8.72% | max response (HEK293) -24% | max response (HaCat [1]) -25.3% | max response (KB-3-1) 1.36% | max response (NIH3T3) -0.465% | Potency (MCC-13)

Cc1ccc(-c2ncc(Cl)cc2-c2ccc(S(C)(=O)=O)cc2)cn1
inactive: max response (CRL-7250) -1.19% | max response (HEK293) 4.1% | max response (HaCat [1]) -27.8% | max response (NIH3T3) -3.08% | Potency (MCC-13) | Potency (MCC-26)

Cc1cn([C@H]2C[C@H](F)[C@@H](CO)O2)c(=O)[nH]c1=O
inactive: outcome (CRL-7250) | max response (HEK293) 0.5% | outcome (HaCat [1]) | max response (NIH3T3) -16.7% | outcome (HACAT [2]) | Potency (MCC-13) | Potency (MCC-26)

CC(=O)Nc1ncc([N+](=O)[O-])s1
inactive: Potency (W2) | max response (CRL-7250) 2.19% | max response (HEK293) 0.687% | max response (HaCat [1]) 4.2% | max response (KB-3-1) 1.85% | max response (NIH3T3) 4.2% | Potency (MCC-13)

CN1CCN(C2=Nc3ccccc3Sc3ccc(Cl)cc32)CC1
inactive: max response (CRL-7250) -8.62% | max response (HEK293) -15.3% | max response (HaCat [1]) -2.52% | max response (NIH3T3) -1.36% | Potency (MCC-13) | Potency (MCC-26)
active: Potency (W2) 3.79 µM

CC(=O)O[C@H]1C[C@@H]2CC[C@@H]3[C@H](CC[C@@]4(C)[C@H]3C[C@H]([N+]3(C)CCCCC3)[C@@H]4OC(C)=O)[C@@]2(C)C[C@@H]1N1CCCCC1
active: Potency (W2) 12 µM
inactive: max response (CRL-7250) -0.866% | max response (HEK293) 1.01% | max response (HaCat [1]) 3.88% | max response (KB-3-1) -0.262% | max response (NIH3T3) 3.84% | Potency (MCC-13)

CN1CCN(CCC(=O)N2c3ccccc3Sc3ccc(C(F)(F)F)cc32)CC1
inactive: outcome (HaCat [1]) | max response (KB-3-1) 5.81% | outcome (HACAT [2]) | Potency (MCC-13) | Potency (MCC-26)
active: Potency (W2) 4.26 µM | Potency (CRL-7250) 15 µM | Potency (HEK293) 23.7 µM

Nc1nc(Cl)nc2c1ncn2[C@@H]1O[C@H](CO)[C@@H](O)[C@@H]1F
inactive: max response (KB-3-1) 2.36%
active: Potency (CRL-7250) 0.596 µM | Potency (HEK293) 1.5 µM | Potency (HaCat [1]) 1.06 µM | Potency (NIH3T3) 1.19 µM | Potency (MCC-26) 3.76 µM

CCCc1ncc(C[n+]2ccccc2C)c(N)n1
inactive: Potency (W2) | outcome (CRL-7250) | max response (HEK293) -18.1% | max response (KB-3-1) 2.61% | max response (NIH3T3) 2.55% | Potency (MCC-13) | Potency (MCC-26)

C#C[C@]1(O)CC[C@H]2[C@@H]3CCC4=CC(=O)CC[C@@H]4[C@H]3CC[C@@]21CC
inactive: max response (CRL-7250) -4.9% | max response (HEK293) -17.9% | max response (KB-3-1) -1.4% | max response (NIH3T3) -3.66% | Potency (MCC-13) | Potency (MCC-26)

CN1CCC(OC(c2ccccc2)c2ccccc2)CC1
inactive: outcome (CRL-7250) | max response (HEK293) -17.7% | max response (KB-3-1) -12.2% | outcome (NIH3T3) | Potency (MCC-13) | Potency (MCC-26)
active: Potency (W2) 3.22 µM

OC[C@H]1O[C@@H]2O[C@H]3[C@H](O)[C@@H](O)[C@@H](O[C@H]4[C@H](O)[C@@H](O)[C@@H](O[C@H]5[C@H](O)[C@@H](O)[C@@H](O[C@H]6[C@H](O)[C@@H](O)[C@@H](O[C@H]7[C@H](O)[C@@H](O)[C@@H](O[C@H]8[C@H](O)[C@@H](O)[C@@H](O[C@H]1[C@H](O)[C@H]2O)O[C@@H]8CO)O[C@@H]7CO)O[C@@H]6CO)O[C@@H]5CO)O[C@@H]4CO)O[C@@H]3CO
inactive: Potency (W2) | outcome (CRL-7250) | outcome (HEK293) | max response (KB-3-1) 3.96% | max response (NIH3T3) -2.76% | outcome (HEK293T) | Potency (MCC-13) | Potency (MCC-26)

CC1(C)OC[C@@H]2O[C@@]3(C(=O)O)OC(C)(C)O[C@H]3[C@@H]2O1
inactive: max response (CRL-7250) -27.6% | outcome (HEK293) | max response (KB-3-1) -15.5% | max response (NIH3T3) -5.58% | outcome (HEK293T) | Potency (MCC-13) | Potency (MCC-26)

O=C(O)CCNC(=O)c1ccccc1
inactive: Potency (W2) | max response (CRL-7250) 4.33% | outcome (HEK293) | max response (KB-3-1) -6.01% | max response (NIH3T3) 0.555% | outcome (HEK293T) | Potency (MCC-13) | Potency (MCC-26)

COc1ccc2c(c1)c1c3n2CCN(C)C3=NCC1
inactive: Potency (W2) | outcome (CRL-7250) | max response (HEK293) 3.32% | max response (KB-3-1) 0.417% | max response (NIH3T3) 0.478% | Potency (MCC-13) | Potency (MCC-26)

Cn1c(=O)c2[nH]c(Br)nc2n(C)c1=O
inactive: Potency (W2) | outcome (CRL-7250) | max response (HEK293) -7.38% | max response (HaCat [1]) -0.598% | max response (NIH3T3) -3.31% | Potency (MCC-13)

CN(C)CCN1C(=O)c2ccccc2N(C)c2ccccc21
inactive: max response (CRL-7250) -7.77% | max response (HEK293) -1.88% | max response (KB-3-1) 3.06% | max response (NIH3T3) -0.0642% | Potency (MCC-13) | Potency (MCC-26)
active: Potency (W2) 2.13 µM

CN1CCc2cccc3c2[C@H]1Cc1ccc(O)c(O)c1-3
inactive: max response (CRL-7250) -21.4% | max response (KB-3-1) 10.6% | Potency (MCC-26)
active: Potency (W2) 3.01 µM | Potency (HEK293) 23.7 µM

CCOc1ccccc1C(N)=O
inactive: Potency (W2) | outcome (CRL-7250) | max response (HEK293) -2.36% | max response (HaCat [1]) 1.44% | outcome (NIH3T3) | Potency (MCC-13)

N=C(N)N1CCc2ccccc2C1
inactive: Potency (W2) | max response (CRL-7250) -4.65% | max response (HEK293) -8.82% | max response (KB-3-1) 4.15% | max response (NIH3T3) -1.16% | activity change, negative = cytotoxicity (MCC-13) 22.3% [at 4.84 µM] | activity change, negative = cytotoxicity (MCC-26) -4.65% [at 4.84 µM]
